{"source": "PubChem BioAssay (Tox21)", "note": "Values joined by “and” are separate entries in the source; they are usually repeats but may differ in a detail not shown here. Equal values may be shown once. Results filed as inconclusive are left out. A structure can be active in one record and inactive in another. Active and inactive are the calls of the source. The call rests on the fitted dose curve; in most records, active means well fitted cell-killing curve with a large enough effect in the repeat runs (not every such curve was filed as active); inconclusive means weak or mixed curves, or effect the other way; inactive means no such curve, though single readings can be large or run the other way. Starred links: 1 amine or outer side, 2 acyl side, 3 side chain; linkers in the order of their positions; H or OH if unused. Positions of bridges follow the written chain, without caps; N, C: chain ends. Non-standard residues stand in square brackets, D forms with d. Residues, ends and D or L forms follow the SMILES beside them. Chains are numbered I, II in the order given. Actinocin(9to1) = Cc1c2oc3c(C)ccc(C(=O)[*:1])c3nc-2c(C(=O)[*:2])c(N)c1=O; NMeV = CN[C@H](C(=O)O)C(C)C; Sar = CNCC(=O)O"}
{"experiment": "qHTS assay to identify small molecule antagonists of the estrogen related receptor signaling pathway with the pleiotropic PPARgamma coactivator (PGC) from Tox21 10K library - cell viability counter screen (AID 1224840); further: nearly all actives have a fitted effect of over 40% in size; further: potency means the concentration at half of the fitted maximal effect; on viability change, negative = cytotoxic: on the % scale 0 is the no-effect control and ±100 the full control effect", "settings": "PGC/ERR reporter cells viability, CellTiter-Fluor, 17.5 h; series mostly up to 92.4 µM; viability change, negative = cytotoxic: at the top concentration", "excerpt": "National Center for Advancing Translational Sciences [NCATS]\nNIH Chemical Genomics Center [NCGC]\nU.S. Environmental Protection Agency [EPA]\nNational Institutes of Environmental Health Sciences [NIEHS]\nNational Toxicology Program [NTP]\nU.S. Food and Drug Administration [FDA]\nEstrogen related receptors (ERRs), the first orphan nuclear receptors discovered, play an important role in the control of cellular energy metabolism. ERRs are required for high-energy production in response to the environmental challenges. The pleiotropic PPARgamma coactivator (PGC) is a major partner of ERR and a key regulator in energy homeostasis. Together they have been implicated in the etiology of metabolic disorders such as Type 2 diabetes and metabolic syndrome. ERR-alpha was also identified as an adverse marker for breast cancer progression; ERR-alpha-positive tumors have a poor prognosis. To screen and to identify environmental compounds that perturb the ERR and PGC/ERR signaling pathways could provide valuable information for potential therapeutic or preventive measures in the treatment of metabolic disease. To differentiate true PGC/ERR antagonists or agonist from cytotoxic substances, the assay is multiplexed with cell viability assay.\nTox21 Assay Protocol Summary:\nThe PGC/ERR cells were dispensed at 2,000 cells/5 ul/well in 1536-well white plates using a Multidrop dispenser. After the assay plates were incubated at a 37 C/5% CO2 incubator for 6 hours, 23 nL of compounds dissolved in DMSO, positive and negative controls or DMSO only was transferred to the assay plate by a pin tool. The plates were incubated at 37 C for 17.5 hours. 1 ul/well of CellTiter-Fluor reagent was added into the assay plates using a Flying Reagent Dispenser. After 30-minute incubation at 37 C/5% CO2, the fluorescence intensity in the plates was measured using a ViewLux plate reader."}
{"smiles": "CC(C)CCCCCCc1ccc(O)cc1", "Potency": "48.6 µM (active)"}
{"smiles": "COC(=O)/C=C/c1ccccc1", "Potency": "inactive"}
{"smiles": "CCCCN(CCO)CCCC", "viability change, negative = cytotoxic": "2.92% (inactive)"}
{"smiles": "CN(C)c1ccc(C(=C2C=CC(=[N+](C)C)C=C2)c2ccccc2)cc1", "Potency": "3.44 µM (active) and 6.68 µM (active) and 4.73 µM (active)"}
{"smiles": "CCCNC(C)C(=O)Nc1ccccc1C", "note": "(stereo not given)", "viability change, negative = cytotoxic": "8% [at 42.5 µM] (inactive)"}
{"smiles": "Cc1occc(=O)c1OC(=O)C(C)C", "viability change, negative = cytotoxic": "2.52% (inactive)"}
{"smiles": "NCCCCCC(=O)O", "viability change, negative = cytotoxic": "29.7% [at 42.5 µM] (inactive)"}
{"smiles": "CCC(=O)/C=C/C1C(C)=CCCC1(C)C", "note": "(stereo not given)", "Potency": "inactive"}
{"smiles": "O=C(O)CP(=O)(O)O", "viability change, negative = cytotoxic": "1.19% [at 42.5 µM] (inactive)"}
{"smiles": "CC(C)(C)c1cc(C(C)(C)C)c(O)c(C(C)(C)C)c1", "Potency": "inactive"}
{"smiles": "c1ccc2c(c1)-c1cccc3c1c-2cc1ccccc13", "Potency": "inactive"}
{"smiles": "CN(C)c1ccc2nc3ccc(=[N+](C)C)cc-3sc2c1", "Potency": "2.62 µM (active) and 7.7 µM (active)"}
{"smiles": "Cc1ccnc2c1NC(=O)c1cccnc1N2C1CC1", "Potency": "inactive"}
{"smiles": "CC(C)(O)CCC(C)(C)O", "viability change, negative = cytotoxic": "-6.07% (inactive)"}
{"smiles": "Cc1cc(Cc2cc(C)cc(C(C)(C)C)c2O)c(O)c(C(C)(C)C)c1", "Potency": "48.8 µM (active) and 43.3 µM (active)"}
{"smiles": "CC(N)=O", "viability change, negative = cytotoxic": "-0.117% [at 238 µM] (inactive)"}
{"smiles": "Cc1cccc([N+](=O)[O-])c1C(=O)O", "viability change, negative = cytotoxic": "2.44% (inactive)"}
{"smiles": "Oc1ccc(Cl)cc1Cc1cc(Cl)ccc1O", "Potency": "24.8 µM (active)"}
{"smiles": "COc1ccc(CCN(C)CCCC(C#N)(c2ccc(OC)c(OC)c2)C(C)C)cc1OC", "note": "(stereo not given)", "viability change, negative = cytotoxic": "-12.8% [at 42.5 µM] (inactive)"}
{"smiles": "c1cc(C(c2ccc(OCC3CO3)cc2)C(c2ccc(OCC3CO3)cc2)c2ccc(OCC3CO3)cc2)ccc1OCC1CO1", "note": "(stereo not given)", "Potency": "inactive"}
{"smiles": "CC1COC(=O)O1", "note": "(stereo not given)", "Potency": "inactive"}
{"smiles": "c1cnc2cc3c(cc2n1)C1CNCC3C1", "viability change, negative = cytotoxic": "3.16% [at 42.5 µM] (inactive)"}
{"smiles": "Nc1nc(=S)c2[nH]cnc2[nH]1", "viability change, negative = cytotoxic": "-25.6% [at 42.5 µM] (inactive)"}
{"smiles": "CC(=O)O[C@]1(C(C)=O)CC[C@H]2[C@@H]3C[C@H](C)C4=CC(=O)CC[C@]4(C)[C@H]3CC[C@@]21C", "viability change, negative = cytotoxic": "5.23% [at 42.5 µM] (inactive)"}
{"smiles": "C=CC(=O)OCCCCCCCC", "viability change, negative = cytotoxic": "0.263% (inactive)"}
{"smiles": "CC[C@]1(O)C[C@@H]2CN(CCc3c([nH]c4ccccc34)[C@@](C(=O)OC)(c3cc4c(cc3OC)N(C)[C@H]3[C@@](O)(C(=O)OC)[C@H](OC(C)=O)[C@]5(CC)C=CCN6CC[C@]43[C@@H]65)C2)C1", "viability change, negative = cytotoxic": "-23.8% [at 42.5 µM] (inactive)"}
{"smiles": "Cc1c2oc3c(C)ccc(C(=O)N[C@@H]4C(=O)N[C@H](C(C)C)C(=O)N5CCC[C@H]5C(=O)N(C)CC(=O)N(C)[C@@H](C(C)C)C(=O)O[C@@H]4C)c3nc-2c(C(=O)N[C@@H]2C(=O)N[C@H](C(C)C)C(=O)N3CCC[C@H]3C(=O)N(C)CC(=O)N(C)[C@@H](C(C)C)C(=O)O[C@@H]2C)c(N)c1=O", "note": "(I: T[dV]P[Sar][NMeV] / II: T[dV]P[Sar][NMeV]; ester I:1-I:C, II:1-II:C; linker I:N-II:N via Actinocin(9to1))", "Potency": "0.266 µM (active)"}
{"smiles": "CCN(CC)CCOc1ccc(/C(=C(\\Cl)c2ccccc2)c2ccccc2)cc1", "Potency": "49.6 µM (active)"}
{"smiles": "CC(=O)OCC1=C(C(=O)O)N2C(=O)[C@@H](NC(=O)Cc3cccs3)[C@H]2SC1", "viability change, negative = cytotoxic": "6.32% [at 42.5 µM] (inactive)"}
{"smiles": "COc1nc(C)nc(Cl)c1NC1=NCCN1", "viability change, negative = cytotoxic": "1.79% [at 42.5 µM] (inactive)"}
{"smiles": "CNC1(C)C2CCC(C2)C1(C)C", "note": "(stereo not given)", "viability change, negative = cytotoxic": "10.1% [at 42.5 µM] (inactive)"}
{"smiles": "O", "Potency": "inactive"}
{"smiles": "CC[C@@H](N)CO", "viability change, negative = cytotoxic": "1.24% (inactive)"}
{"smiles": "O=C(O)c1cn(-c2ccc(F)cc2)c2cc(N3CCNCC3)c(F)cc2c1=O", "Potency": "inactive"}
{"smiles": "O=Nc1ccc(Nc2ccccc2)cc1", "Potency": "15.4 µM (active) and 19.3 µM (active)"}
{"smiles": "CCN1CCCC1CNC(=O)c1cc(S(=O)(=O)CC)c(N)cc1OC", "note": "(stereo not given)", "viability change, negative = cytotoxic": "1.77% [at 42.5 µM] (inactive)"}
{"smiles": "Cc1cccc2n[nH]nc12", "Potency": "inactive"}
{"smiles": "CCN(CC)C(=S)SSC(=S)N(CC)CC", "Potency": "193 nM (active) and 44.3 nM (active) and 266 nM (active)"}
{"smiles": "Cc1ccc(-c2cc(C(F)(F)F)nn2-c2ccc(S(N)(=O)=O)cc2)cc1", "Potency": "54.3 µM (active) and 54.5 µM (active) and inactive"}
{"smiles": "CNCCC(Oc1ccc(C(F)(F)F)cc1)c1ccccc1", "note": "(stereo not given)", "Potency": "67.7 µM (active) and 29.8 µM (active)"}
